Experimental data: ChEMBL document CHEMBL3988442, “University of Dundee, Small-Polar-MMV Screening Library” (2021)
Out of some 53,000 compounds screened, about 900 (1.7%) showed an effect of 50% or more. The list comes from a sample in which strong results are over-represented; it also holds similar structures and randomly drawn compounds.

Each compound was assayed on Mycobacterium tuberculosis (assay: Cornell - Phenotypic assay to identify agents that inhibit growth of Mycobacterium tuberculosis). Details: 10 mM as filed; unlikely as a test dose.
Assay type: functional
Parameters: scale not given: direction of the effect not stated beside the values

Row | SMILES | Percent Effect [%]
1 | CC(Cc1ccco1)NS(=O)(=O)N1CCCCC1 (centres undefined) | 35.85
2 | O=C(Nc1cnn(-c2ccccc2Cl)c1)N[C@@H]1C=C[C@H](CO)C1 | 52.75
3 | COc1ccc(N2CCC(NCc3csc(C(C)C)n3)CC2)cc1 | 77.68
4 | Cc1noc(C)c1CNC(=O)Nc1ccc(N2CCOC(C)C2)cc1 (centres undefined) | 103.9
5 | O=C(O)Cn1nc(-c2ccccc2F)ccc1=O | 3.999
6 | CCC(Nc1ccc(CCN2CCOCC2)cc1)C(N)=O (centres undefined) | -19.51
7 | COc1ccccc1NCC(=O)NCc1scnc1C | 3.418
8 | Cn1cc(-c2cc(C(F)F)n3nc(CCC(=O)O)nc3n2)cn1 | -6.676
9 | Cc1cc(C)n(CCN2CCC(N(C)Cc3nnc(C)n3C)C2)n1 (centres undefined) | -7.03
10 | O=C(NCC1CCCO1)c1cc(-c2ccc3c(c2)CCO3)n[nH]1 (centres undefined) | -17.9
11 | Cc1ccc(-c2cc(C(=O)NC(C)C(=O)N3CCCCC3)on2)cc1 (centres undefined) | 17.57
12 | O=C1CC(c2ccccc2)c2sc(C(=O)O)c(-c3ccccc3)c2N1 (centres undefined) | 17.04
13 | Cc1nn(C)c2c(=O)n(CC(=O)NCCC(C)C)ccc12 | 2.416
14 | CC(C)(C(N)=O)S(=O)(=O)c1ccc(Br)cc1 | 7.461
15 | Cc1ccc2cc(C(=O)N3CCCN(C)CC3)ccc2n1 | -5.453
16 | NC(=O)c1ccc(C2CCCN2C(=O)CCc2nc3ccccc3s2)s1 (centres undefined) | -11.96
17 | Cc1c[nH]c(CN(C)C(=O)[C@]23CNC[C@H]2CNC3)n1 | -19.02

Row | SMILES | Percent Effect [%]
18 | N#Cc1nc(COc2ccc3c(c2)OCO3)oc1N1CCCC1 | 60.43
19 | COCCC(C)NC(=O)c1cc(Br)c2c(c1)OCCO2 (centres undefined) | 13.03
20 | CN[C@@H]1CCC[C@@H](Oc2ccccc2Oc2ccc(C)cc2)[C@@H]1O | 74.11
21 | COC1COC2(CCN(Cc3ccccc3F)CC2)C1.O=C(O)C(F)(F)F (centres undefined) | 10.15
22 | CCC(=O)N1CCC(c2nc(N3CCCCC3)ncc2S(C)(=O)=O)CC1 | 49.28
23 | Cc1cccc(CN2C[C@@H]3COC[C@]3(CNC(=O)C3CCC3)C2)c1.O=C(O)C(F)(F)F | 0.1331
24 | CCNC(=O)[C@H]1CN(Cc2ccccc2)C[C@@H]1C(=O)c1ccccc1 | 41.32
25 | CN(CC(O)C1CC1)C(=O)Nc1cc(F)cc(Br)c1 (centres undefined) | 5.584
26 | CC[C@H](C)Nc1nccc(-c2cnc3sccn3c2=O)n1 | -1.989
27 | COCCN1C(=O)CC(N2CCN(c3ccc(OC)cc3)CC2)C1=O (centres undefined) | 55.38
28 | CC(=O)N[C@@H]1CN(C2CCN(c3cccc(Cl)c3)CC2)C[C@H]1C(C)C | 62.82
29 | CN(C)c1nccc(NCc2cc(-c3ccco3)n[nH]2)n1 | 37.45
30 | Cl.Cn1ccnc1CNC(=O)c1ccnc(C2CCNCC2)c1 | -5.824
31 | COc1cccc(S(=O)(=O)CCN2CCCN(C(C)=O)CC2)c1 | 16.19
32 | Cc1noc([C@]23COC[C@H]2CN(C(=O)COC2CCCC2)C3)n1 | 1.713
33 | COc1ccc2c(c1)CC(C1CCOCC1)N(C(=O)c1ccnn1C)C2 (centres undefined) | 13.18
34 | Cc1ccc(C(=O)CC(SC2CCCCC2)C(=O)O)cc1 (centres undefined) | 44.78
